The campaign covered roughly 2,300 compounds. About 1,100 (48%) were called active. The set was probably picked from earlier hits. The list shows a part of the results. Results with a measured potency or affinity are listed apart. Unmarked numbers belong to inactive results. How the calls were made is not given here.
Experiment: S. typhi counter-screen signal inhibition – fluorescence, 4 h, counter-screen for PhoP regulon inhibitor project, dose response (AID 2384)
Conditions: S. typhi GFP reporter counter-screen; series mostly up to 150 µM; inhibition: at the top concentration

First: OCn1ncn(-c2ccccc2)c1=S
Second: N=c1ccccn1CC(O)COc1ccccc1 (configuration not stated)
The “inhibition” value of the first is higher: 7.87% for the first, -25.8% for the second.

Going from CCN(CC)/C(N)=N/c1nc(C)cc(C)n1 to Cc1cc(C)c2nc(/N=C(\N)NC(=O)c3ccccc3)nc(C)c2c1, the “inhibition” value falls from 19.2% to 2.46%.

Compared with COc1ccc(OC)c(NC(=O)CSc2nnc3ccc(-c4ccncc4)nn23)c1, Cc1cccc(NC(=O)CSc2nc3c([nH]c4ccccc43)c(=O)n2C)c1 is lower in “inhibition” value: 9.2% for the first, -5.51% for the second.

First: O=c1ccn(CCc2c[nH]c3ccccc23)c2c1CCCC2
Second: O=C(NCc1ccccc1)N[C@@H](Cc1c[nH]c2ccccc12)C(=O)O
The “inhibition” value of the first is lower: -0.3% for the first, 8.61% for the second.

Going from CN(C)C(=O)CC12CC3CC(C1)CC(CC(=O)N(C)C)(C3)C2 to CCS(=O)(=O)N1CCC(C(=O)NCc2cc(OC)ccc2OC)CC1, the “inhibition” value falls from 3.13% to -21.9%.

First: O=C(Cn1[nH]c(=O)c2ccccc2c1=O)Nc1ccc(-c2nnc3n2CCCCC3)cc1
Second: COc1ccc(NC(=O)CCNS(=O)(=O)c2cccc3nonc23)cc1
The “inhibition” value of the first is lower: -15.2% for the first, -8.45% for the second.

First: CCOC(=O)C1CCCN(C/C(O)=C(\C#N)c2nc(-c3ccccc3)cs2)C1 (configuration not stated)
Second: CC1CCCC(NC(=O)COC(=O)CCSc2ccccc2)C1C (configuration not stated)
The “inhibition” value of the first is lower: 8.93% for the first, 11.9% for the second.

Going from Cc1cc(Cl)ccc1OCC(=O)Nc1nc(-c2cccnc2)cs1 to Cc1cccc(NC(=O)c2sc3nc(-c4ccccc4)cn3c2C)n1, the “inhibition” value falls from -11.5% to -13.9%.

Going from O=C1C2C3C=CC(CC3)C2C(=O)N1/N=C/c1ccc(O)cc1 (configuration not stated) to CCOC(=O)C1=C(C)NC(=O)NC1c1ccc(NC(C)=O)cc1 (configuration not stated), the “inhibition” value rises from -17.8% to -8.05%.

First: O=C(Nc1ccc(N2CCOCC2)c(Cl)c1)c1ccc(-n2cnnc2)cc1
Second: COc1ccc(N2CCN(c3cc(C)c4ccc(O)cc4n3)CC2)cc1
The “inhibition” value of the first is lower: -13.5% for the first, -1.1% for the second.

Going from CSC1=NC2(C)CCCCC2C12C=CC(=O)C=C2 (configuration not stated) to CC(C)C(NC(=O)c1ccc(Cl)cc1)C(=O)NCC1CCCO1 (configuration not stated), the “inhibition” value falls from -21.2% to -23.1%.

Compared with Nc1cncc(C(=O)O)c1, O=C(NC(O)C(=O)c1ccccc1)c1ccc(F)cc1 (configuration not stated) is higher in “inhibition” value: -53% for the first, -8% for the second.

Compared with CC(C)OCCCn1c(=S)[nH]c2cc3c(cc2c1=O)OCO3, Clc1ccc2c(c1)c1cc(Cl)ccc1n2CN1CCOCC1 is higher in “inhibition” value: -4.16% for the first, 23.5% for the second.

Going from CC(C)c1ccc(N(C(=O)C(F)(F)F)C(C(=O)NC2CCCCC2)c2ccncc2)cc1 (configuration not stated) to c1cc(N2CCCC2)ccc1C(c1nnnn1C1CCCCC1)N1CCOCC1 (configuration not stated), the “inhibition” value falls from 9.6% to -9.47%.

First: CSc1nc2cc(Oc3cccc(Cl)c3Cl)c(Cl)cc2[nH]1
Second: Clc1ccc2nc(N3CCCCC3)[nH]c2c1
The “inhibition” value of the first is higher: 37.1% for the first, 21.9% for the second.

Going from CC(=O)c1c(C)[nH]c(C(=O)CSc2nnc(-c3ccc(Cl)cc3)n2CC2CCCO2)c1C (configuration not stated) to CC(=O)N(CCC1(c2ccc(C)cc2)CCOC(C(C)C)C1)Cc1ccco1 (configuration not stated), the “inhibition” value rises from -16.2% to 16.3%.

Reference: PubChem BioAssay AID2384 (Southern Research Specialized Biocontainment Screening …, 2010)
